In the supplement of paper PMC10849652:
Targets with a hit are over-represented here; the source holds about 8,800 in all. About 0.5% of all pairs of compound and target were hits.

Compound: COC(=O)N[C@@H](C)CNc1nccc(-c2cn(C(C)C)nc2-c2cc(Cl)cc(NS(C)(=O)=O)c2F)n1 [encorafenib]
Test: log2 fold change, soluble protein after heating vs DMSO (PISA); higher = thermal stabilisation; K562 lysate, 10 uM; active = over 0.2 and 3.5 SD of the protein, either way, in both replicates (recomputed)
In short: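 Pellets of K562 cells were dounce-homogenised in PBS pH 7.4 with 1 mM MgCl2, and the crude extract was held at 1 mg/mL protein for a 30 min treatment with 10 μM compound. Aliquots were heated for 3 min over 48°C-58°C and pooled before NP-40 was added to 0.5% at 4°C. The supernatant from 21,000xg for 90 min was quantified by TMTpro 16plex LC-MS/MS with channel sums equalised. Values are reported from duplicates as log-two fold change in thermal stability relative to solvent controls.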

Sequence of UniProt Q96IV0 (Q96IV0 whole entry, looked up): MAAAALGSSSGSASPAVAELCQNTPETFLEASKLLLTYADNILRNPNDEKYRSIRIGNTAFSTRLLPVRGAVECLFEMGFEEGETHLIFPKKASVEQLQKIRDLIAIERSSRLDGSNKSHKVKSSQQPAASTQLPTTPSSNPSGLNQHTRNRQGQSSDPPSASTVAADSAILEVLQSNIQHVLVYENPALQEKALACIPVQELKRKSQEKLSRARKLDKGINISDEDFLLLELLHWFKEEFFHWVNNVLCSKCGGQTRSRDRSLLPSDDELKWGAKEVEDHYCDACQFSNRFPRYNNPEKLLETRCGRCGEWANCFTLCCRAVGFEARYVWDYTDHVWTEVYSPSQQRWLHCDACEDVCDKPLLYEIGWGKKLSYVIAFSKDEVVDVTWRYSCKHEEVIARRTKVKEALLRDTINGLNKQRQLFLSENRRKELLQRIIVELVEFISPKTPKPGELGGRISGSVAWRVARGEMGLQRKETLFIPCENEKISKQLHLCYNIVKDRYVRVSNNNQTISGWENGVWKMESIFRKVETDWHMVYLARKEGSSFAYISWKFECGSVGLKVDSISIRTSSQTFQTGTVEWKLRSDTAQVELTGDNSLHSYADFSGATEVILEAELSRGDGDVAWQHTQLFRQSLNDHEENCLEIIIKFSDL
Sequence of UniProt Q99836 (Q99836 whole entry, looked up): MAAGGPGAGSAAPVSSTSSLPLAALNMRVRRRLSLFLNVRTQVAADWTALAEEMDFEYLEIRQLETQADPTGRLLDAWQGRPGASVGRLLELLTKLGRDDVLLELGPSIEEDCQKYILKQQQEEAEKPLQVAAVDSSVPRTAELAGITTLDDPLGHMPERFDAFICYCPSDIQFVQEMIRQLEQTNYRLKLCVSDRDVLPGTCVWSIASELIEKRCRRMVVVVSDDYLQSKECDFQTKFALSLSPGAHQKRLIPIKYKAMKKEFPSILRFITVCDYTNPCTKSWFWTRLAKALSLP
Sequence of UniProt P20585 (P20585 whole entry, looked up): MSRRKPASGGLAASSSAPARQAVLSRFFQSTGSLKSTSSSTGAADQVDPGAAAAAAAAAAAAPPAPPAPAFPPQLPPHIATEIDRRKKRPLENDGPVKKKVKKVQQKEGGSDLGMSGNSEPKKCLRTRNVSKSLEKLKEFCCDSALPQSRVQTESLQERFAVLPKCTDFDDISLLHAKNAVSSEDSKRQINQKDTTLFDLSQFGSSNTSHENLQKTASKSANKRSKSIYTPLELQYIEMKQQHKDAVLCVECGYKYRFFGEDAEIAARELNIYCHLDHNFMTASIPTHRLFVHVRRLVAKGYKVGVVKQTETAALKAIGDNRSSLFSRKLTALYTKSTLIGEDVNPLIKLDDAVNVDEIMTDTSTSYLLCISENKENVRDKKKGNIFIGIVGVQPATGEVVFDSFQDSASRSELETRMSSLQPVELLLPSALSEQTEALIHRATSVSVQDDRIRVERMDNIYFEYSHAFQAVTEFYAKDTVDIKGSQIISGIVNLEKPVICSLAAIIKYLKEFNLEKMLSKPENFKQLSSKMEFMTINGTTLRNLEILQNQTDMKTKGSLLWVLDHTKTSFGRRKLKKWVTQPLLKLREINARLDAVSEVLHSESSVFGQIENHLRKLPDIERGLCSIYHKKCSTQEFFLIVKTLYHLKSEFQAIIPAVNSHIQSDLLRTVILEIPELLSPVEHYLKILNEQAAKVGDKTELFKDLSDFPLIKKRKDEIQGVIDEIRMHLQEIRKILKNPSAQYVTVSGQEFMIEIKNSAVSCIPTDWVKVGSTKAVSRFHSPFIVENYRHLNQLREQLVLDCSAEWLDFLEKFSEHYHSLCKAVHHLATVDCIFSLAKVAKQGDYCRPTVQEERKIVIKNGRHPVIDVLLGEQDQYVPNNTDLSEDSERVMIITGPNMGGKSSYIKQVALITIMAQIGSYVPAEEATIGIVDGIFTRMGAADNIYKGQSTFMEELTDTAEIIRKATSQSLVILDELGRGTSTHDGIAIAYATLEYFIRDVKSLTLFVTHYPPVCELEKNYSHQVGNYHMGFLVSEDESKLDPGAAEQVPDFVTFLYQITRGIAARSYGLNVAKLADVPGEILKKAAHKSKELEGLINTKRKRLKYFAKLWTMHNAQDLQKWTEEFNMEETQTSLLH
Sequence of UniProt Q9Y530 (Q9Y530 whole entry, looked up): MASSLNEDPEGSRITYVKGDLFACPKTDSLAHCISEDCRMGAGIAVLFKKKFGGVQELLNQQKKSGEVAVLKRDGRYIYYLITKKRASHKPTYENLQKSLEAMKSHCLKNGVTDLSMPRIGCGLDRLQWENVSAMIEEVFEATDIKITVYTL
Sequence of UniProt Q86XI2 (Q86XI2 whole entry, looked up): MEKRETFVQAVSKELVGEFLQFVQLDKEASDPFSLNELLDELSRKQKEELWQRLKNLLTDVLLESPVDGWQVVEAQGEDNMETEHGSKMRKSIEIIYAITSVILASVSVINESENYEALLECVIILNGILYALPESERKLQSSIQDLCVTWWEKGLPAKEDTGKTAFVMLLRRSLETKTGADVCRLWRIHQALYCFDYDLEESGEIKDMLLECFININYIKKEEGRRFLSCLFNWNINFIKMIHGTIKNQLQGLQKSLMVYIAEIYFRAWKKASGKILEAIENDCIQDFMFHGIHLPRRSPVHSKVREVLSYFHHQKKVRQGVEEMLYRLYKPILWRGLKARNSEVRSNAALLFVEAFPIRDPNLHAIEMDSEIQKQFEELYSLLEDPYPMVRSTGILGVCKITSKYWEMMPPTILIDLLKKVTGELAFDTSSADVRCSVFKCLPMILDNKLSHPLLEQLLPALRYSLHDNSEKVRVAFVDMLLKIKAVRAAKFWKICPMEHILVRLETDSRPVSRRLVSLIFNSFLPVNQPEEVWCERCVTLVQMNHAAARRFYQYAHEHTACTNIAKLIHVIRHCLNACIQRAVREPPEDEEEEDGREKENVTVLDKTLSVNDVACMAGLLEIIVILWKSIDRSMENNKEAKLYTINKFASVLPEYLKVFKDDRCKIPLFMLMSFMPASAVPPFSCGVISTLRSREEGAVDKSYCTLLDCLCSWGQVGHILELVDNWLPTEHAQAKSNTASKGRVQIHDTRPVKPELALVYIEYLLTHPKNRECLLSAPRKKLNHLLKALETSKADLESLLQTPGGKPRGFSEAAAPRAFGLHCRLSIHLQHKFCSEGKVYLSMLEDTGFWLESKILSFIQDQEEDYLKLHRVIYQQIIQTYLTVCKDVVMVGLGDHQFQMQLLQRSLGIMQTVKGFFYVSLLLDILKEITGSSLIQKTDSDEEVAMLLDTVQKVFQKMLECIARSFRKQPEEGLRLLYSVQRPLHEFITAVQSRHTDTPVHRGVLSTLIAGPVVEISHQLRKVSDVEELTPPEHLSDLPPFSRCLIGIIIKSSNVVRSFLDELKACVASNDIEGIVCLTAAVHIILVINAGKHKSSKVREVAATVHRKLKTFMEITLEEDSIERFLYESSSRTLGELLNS
Sequence of UniProt Q9BV86 (Q9BV86 whole entry, looked up): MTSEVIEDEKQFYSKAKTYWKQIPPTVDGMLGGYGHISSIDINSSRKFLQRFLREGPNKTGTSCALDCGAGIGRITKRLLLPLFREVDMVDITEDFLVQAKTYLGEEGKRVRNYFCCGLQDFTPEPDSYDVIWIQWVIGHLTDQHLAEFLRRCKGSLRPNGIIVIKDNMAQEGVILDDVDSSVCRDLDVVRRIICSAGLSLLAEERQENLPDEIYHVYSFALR
Sequence of UniProt Q6IBW4 (Q6IBW4 whole entry, looked up): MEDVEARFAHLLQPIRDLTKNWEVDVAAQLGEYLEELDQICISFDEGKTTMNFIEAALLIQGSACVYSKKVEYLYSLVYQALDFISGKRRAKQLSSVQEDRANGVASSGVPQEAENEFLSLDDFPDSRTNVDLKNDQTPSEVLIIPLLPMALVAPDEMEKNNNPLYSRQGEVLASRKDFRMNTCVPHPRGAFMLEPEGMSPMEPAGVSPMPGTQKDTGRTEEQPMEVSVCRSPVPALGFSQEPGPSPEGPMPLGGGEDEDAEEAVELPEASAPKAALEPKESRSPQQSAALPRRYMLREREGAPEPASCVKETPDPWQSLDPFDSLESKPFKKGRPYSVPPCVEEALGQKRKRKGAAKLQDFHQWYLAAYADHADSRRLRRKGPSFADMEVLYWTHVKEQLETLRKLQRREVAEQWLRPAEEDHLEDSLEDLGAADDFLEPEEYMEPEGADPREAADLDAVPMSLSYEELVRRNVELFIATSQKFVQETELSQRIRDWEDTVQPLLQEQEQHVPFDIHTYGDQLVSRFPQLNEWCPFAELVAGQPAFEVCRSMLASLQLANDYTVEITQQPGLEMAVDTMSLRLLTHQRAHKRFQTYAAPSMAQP
Sequence of UniProt Q9ULX3 (Q9ULX3 whole entry, looked up): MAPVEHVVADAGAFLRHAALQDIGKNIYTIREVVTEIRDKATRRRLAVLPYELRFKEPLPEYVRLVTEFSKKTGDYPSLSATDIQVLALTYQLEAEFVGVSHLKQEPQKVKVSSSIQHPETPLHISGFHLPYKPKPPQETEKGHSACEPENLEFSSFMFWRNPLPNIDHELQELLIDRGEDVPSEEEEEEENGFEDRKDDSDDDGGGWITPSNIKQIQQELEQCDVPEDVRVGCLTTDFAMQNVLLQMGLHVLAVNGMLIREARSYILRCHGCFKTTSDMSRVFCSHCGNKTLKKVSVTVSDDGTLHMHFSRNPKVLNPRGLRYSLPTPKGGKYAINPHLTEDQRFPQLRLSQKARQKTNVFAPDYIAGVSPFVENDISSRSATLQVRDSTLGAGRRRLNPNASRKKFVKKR
Sequence of UniProt P18440 (P18440 whole entry, looked up): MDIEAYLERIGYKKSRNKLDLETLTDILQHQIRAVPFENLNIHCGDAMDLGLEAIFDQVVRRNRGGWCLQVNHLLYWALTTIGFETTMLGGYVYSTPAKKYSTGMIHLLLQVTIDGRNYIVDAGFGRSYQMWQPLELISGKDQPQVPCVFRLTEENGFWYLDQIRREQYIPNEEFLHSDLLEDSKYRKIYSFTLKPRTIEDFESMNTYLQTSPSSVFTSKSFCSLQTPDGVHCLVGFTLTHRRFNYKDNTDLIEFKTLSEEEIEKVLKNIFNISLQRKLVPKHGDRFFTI

log2 fold change, inactive:
ORC2 (UniProt Q13416) 0.018
NIPSNAP3A (UniProt Q9UFN0) 0.016
N6AMT1 (UniProt Q9Y5N5) -0.011
OTUD7B (UniProt Q6GQQ9) 0.042
MSH2 (UniProt P43246) 0.011
MRPL53 (UniProt Q96EL3) -0.036
NFKBIE (UniProt O00221) 0.038
NCAPH2 (UniProt Q6IBW4) 0.064
MRPS18A isoform 2 (UniProt Q9NVS2) 0.029
NOB1 (UniProt Q9ULX3) 0.036
NCAPG2 (UniProt Q86XI2) 0.002
NUMB (UniProt P49757) 0.094
OARD1 (UniProt Q9Y530) 0.011
NF1 (UniProt P21359) 0.026
NTMT1 (UniProt Q9BV86) -0.006
MYD88 isoform 6 (UniProt Q99836) 0.003
NUSAP1 (UniProt Q9BXS6) 0.012
MVB12A (UniProt Q96EY5) -0.015
NAT1 (UniProt P18440) -0.02
MSH3 (UniProt P20585) 0.02
NCK1 (UniProt P16333) 0.008
NGLY1 (UniProt Q96IV0) -0.009
NOA1 (UniProt Q8NC60) -0.049
